Test systems include HCT-15 colon; HT29 colon; SNB-75 CNS; SNB-19 CNS; U251 CNS; PC-3 prostate; SK-MEL-5 melanoma; UACC-62 melanoma; LOX IMVI melanoma; SK-MEL-28 melanoma; SK-MEL-2 melanoma; UO-31 renal; TK-10 renal; ACHN renal; CAKI-1 renal; A498 renal; MOLT-4 leukemia; SN12C renal; CCRF-CEM leukemia; EKVX NSCLC.
What all share (test): NCI-60 one-dose screen, 48 h (100 = growth as untreated, 0 = no growth, -100 = all killed)
Common to all, as to details: 10 µM unless noted

About 83,000 compounds went through this panel and 20% of them were active in at least one assay; those are over-represented in the sample as a whole.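 How to read the values: 0–100, growth inhibition (40 = 60% inhibited); 0, no net growth; -100 to 0, cell death (-40 = 40% of starting cells died; -100 = all dead).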 Unmarked numbers belong to inactive results. Activity calls are given as the source filed them. How the source made its calls: active means growth percent below 10; inactive means the rest.

On to `Clc1nc(Cl)c2ncn(CC3(Cn4cnc5c(Cl)nc(Cl)nc54)COC3)c2n1`, for which the growth in the experiment on HCT-15 colon is -89.9% (active); with HT29 colon, -70.1% (active); with SNB-75 CNS, -96.6% (active); in the experiment with SNB-19 CNS it was -99.1% (active); in the experiment with U251 CNS, -95.9% (active); in the experiment on PC-3 prostate, -98.4% (active). Besides, the growth with SK-MEL-5 melanoma is -96.2% (active); with UACC-62 melanoma, -92.4% (active); with LOX IMVI melanoma, -89.2% (active); in the experiment on SK-MEL-28 melanoma, -97.9% (active); with SK-MEL-2 melanoma, -76% (active); with UO-31 renal it was -97.7% (active). In addition, the growth with TK-10 renal was -93.2% (active); with ACHN renal, -98.7% (active); in the experiment on CAKI-1 renal, -87.8% (active); in the experiment on A498 renal, -88.6% (active); in the experiment with MOLT-4 leukemia it was -66.8% (active).
As for `Brc1ccc(C2CC(c3cccc(Nc4ccncc4)c3)=NN2c2ccccc2)cc1` (stereo not given), the growth was 13.5% with HCT-15 colon; 4.59% (active) in the experiment with HT29 colon; 79.6% with SNB-75 CNS; 94.3% in the experiment on SNB-19 CNS; 32.1% with U251 CNS; 52.4% in the experiment on PC-3 prostate. Moreover, the growth was 82.2% in the experiment on SK-MEL-5 melanoma; 98.6% in the experiment with UACC-62 melanoma; 53.4% in the experiment with LOX IMVI melanoma; 73.3% in the experiment with SK-MEL-28 melanoma; 102% with SK-MEL-2 melanoma; 81.2% in the experiment on SN12C renal. For the same compound, the growth was 74.6% in the experiment with UO-31 renal; 91.3% in the experiment with ACHN renal; 81.1% with CAKI-1 renal; 80.2% in the experiment with A498 renal; 63.2% with CCRF-CEM leukemia; 47.3% with MOLT-4 leukemia.
For `COc1cc(CNC(=O)CCCCC[P+](c2ccccc2)(c2ccccc2)c2ccccc2)c(OC)c2c1OCO2`, the growth is 99.8% in the experiment with HCT-15 colon; 45.2% in the experiment with HT29 colon; 68.5% in the experiment with SNB-75 CNS; 53.6% in the experiment on SNB-19 CNS; 63.7% with U251 CNS; 63.2% with PC-3 prostate. Also, the growth with SK-MEL-5 melanoma was 84.3%; with UACC-62 melanoma, 41.8%; with LOX IMVI melanoma, 61%; in the experiment on SK-MEL-28 melanoma it was 42.1%; in the experiment with SK-MEL-2 melanoma, 60.3%; with SN12C renal, 75.4%. The growth in the experiment on UO-31 renal was 92.3%; in the experiment on TK-10 renal, 84.3%; with ACHN renal, 106%; with CAKI-1 renal it was 89.4%; in the experiment with A498 renal, 78.8%; with MOLT-4 leukemia it was 99.2%.
For the compound `CN1CCN(c2ccc(NC3=C(Cl)C(=O)c4ncccc4C3=O)cc2C#N)CC1`, the growth in the experiment on HCT-15 colon is 48.2%; with HT29 colon it was 103%; with SNB-75 CNS, 81.1%; with SNB-19 CNS it was 96.8%; in the experiment on U251 CNS, 56.1%; in the experiment on PC-3 prostate, 60.6%. In addition, the growth with SK-MEL-5 melanoma is 97.5%; in the experiment on UACC-62 melanoma, 83.4%; with SK-MEL-28 melanoma, -50.9% (active); with SK-MEL-2 melanoma, 78.8%; in the experiment on EKVX NSCLC, 36.4%; with SN12C renal, 25.5%. Moreover, the growth with UO-31 renal was -34.9% (active); in the experiment with TK-10 renal it was 85.4%; in the experiment with ACHN renal, -96.1% (active); in the experiment with CAKI-1 renal, 0.744% (active); with A498 renal, 79.7%; in the experiment on CCRF-CEM leukemia, -19.9% (active). Moreover, the growth in the experiment on MOLT-4 leukemia was -10.8% (active).
For `Cc1cc2nc(-c3ccccc3)c(-c3ccccc3)nc2cc1C`, the growth in the experiment with HCT-15 colon is 98.1%; in the experiment with HT29 colon it was 116%; in the experiment on SNB-75 CNS it was 114%; in the experiment on SNB-19 CNS it was 104%; with U251 CNS it was 105%; in the experiment with PC-3 prostate, 106%. The growth is 92.4% in the experiment on SK-MEL-5 melanoma; 85.5% with UACC-62 melanoma; 100% with LOX IMVI melanoma; 105% in the experiment with SK-MEL-28 melanoma; 107% in the experiment on SK-MEL-2 melanoma; 89.2% with EKVX NSCLC. Further, the growth is 113% in the experiment on UO-31 renal; 114% in the experiment with ACHN renal; 98.7% with CAKI-1 renal; 99.4% with CCRF-CEM leukemia; 89% in the experiment with MOLT-4 leukemia.
`O=C(OCc1nc2nc(Cl)nc(N3CCOCC3)c2[nH]1)n1ccnc1`: the growth is -35.2% (active) in the experiment on HCT-15 colon; -55.2% (active) in the experiment with HT29 colon; -14.2% (active) in the experiment with SNB-75 CNS; 62.9% in the experiment with SNB-19 CNS; 1.06% (active) in the experiment on U251 CNS; -24.5% (active) in the experiment on PC-3 prostate. The growth was 20.1% in the experiment on SK-MEL-5 melanoma; -80.4% (active) in the experiment with UACC-62 melanoma; -77.1% (active) in the experiment on LOX IMVI melanoma; -36.5% (active) in the experiment on SK-MEL-28 melanoma; -67.1% (active) in the experiment on SK-MEL-2 melanoma; 8.48% (active) in the experiment on SN12C renal. Besides, the growth was -81% (active) in the experiment with UO-31 renal; -77.4% (active) in the experiment with TK-10 renal; -100% (active) in the experiment on ACHN renal; -68.8% (active) with CAKI-1 renal; -4.23% (active) in the experiment with A498 renal; -12% (active) in the experiment on CCRF-CEM leukemia. Moreover, the growth in the experiment on MOLT-4 leukemia was 9.71% (active).
`CC1CCN(C(=O)OCc2nc3nc(Cl)nc(N4CCOCC4)c3[nH]2)CC1`: the growth with HCT-15 colon is -12.2% (active); with HT29 colon, -66.8% (active); in the experiment on SNB-75 CNS, 14.8%; in the experiment on SNB-19 CNS, 60.3%; in the experiment with U251 CNS, -89.2% (active); in the experiment with PC-3 prostate, -59.2% (active). Also, the growth with SK-MEL-5 melanoma is -27.3% (active); with UACC-62 melanoma, -94.1% (active); in the experiment on LOX IMVI melanoma it was -86.4% (active); with SK-MEL-28 melanoma, -86.4% (active); in the experiment on SK-MEL-2 melanoma it was -92% (active); in the experiment on SN12C renal it was -61.4% (active). The growth in the experiment on UO-31 renal was -100% (active); with TK-10 renal, -91.8% (active); in the experiment on ACHN renal it was -100% (active); with CAKI-1 renal, -73.8% (active); with A498 renal it was 42.2%; in the experiment on CCRF-CEM leukemia it was -7.16% (active). Moreover, the growth in the experiment with MOLT-4 leukemia was 0.0264% (active).
Regarding `O=C(N/N=C/c1ccc(F)cc1)c1ccccc1Nc1cccc(C(F)(F)F)c1`, the growth was 85.6% in the experiment with HCT-15 colon; 118% in the experiment on HT29 colon; 99.5% with SNB-75 CNS; 90.2% with SNB-19 CNS; 100% in the experiment on U251 CNS; 96.2% in the experiment with PC-3 prostate. Moreover, the growth with SK-MEL-5 melanoma is 109%; in the experiment on UACC-62 melanoma it was 101%; with LOX IMVI melanoma it was 86.6%; in the experiment with SK-MEL-28 melanoma, 91.2%; with SK-MEL-2 melanoma it was 114%; in the experiment with SN12C renal, 102%. Also, the growth was 94.1% in the experiment with UO-31 renal; 130% with TK-10 renal; 102% in the experiment with ACHN renal; 112% in the experiment with CAKI-1 renal; 70.8% with A498 renal; 6.32% (active) with CCRF-CEM leukemia. Besides, in the experiment with MOLT-4 leukemia, the growth was 7.44% (active).
`O=C1Nc2ccccc2/C1=C\c1cccc(/C=C2/C(=O)Nc3ccccc32)n1`: the growth is -81.3% (active) with HCT-15 colon; 2.35% (active) with HT29 colon; -71.5% (active) in the experiment with SNB-75 CNS; -82.7% (active) in the experiment on SNB-19 CNS; -98.1% (active) with U251 CNS; -28% (active) in the experiment with PC-3 prostate. Further, the growth was -99.1% (active) in the experiment with SK-MEL-5 melanoma; -67.3% (active) with UACC-62 melanoma; -88.2% (active) in the experiment with LOX IMVI melanoma; -88.8% (active) in the experiment on SK-MEL-28 melanoma; -34% (active) in the experiment on SK-MEL-2 melanoma; 8.35% (active) in the experiment on SN12C renal. Besides, the growth with UO-31 renal was -82.5% (active); in the experiment on TK-10 renal, -59.3% (active); in the experiment with ACHN renal, -100% (active); with CAKI-1 renal, -80.7% (active); in the experiment with A498 renal it was -77.7% (active); in the experiment with CCRF-CEM leukemia, -51.9% (active). Besides, in the experiment on MOLT-4 leukemia, the growth is -30% (active).

(Values after PubChem BioAssay (NCI).)
